Test results reported in ChEMBL document CHEMBL3988442, “University of Dundee, Small-Polar-MMV Screening Library” (2021).
In all, about 69,000 compounds went through this assay and about 950 (1.4%) showed an effect of 50% or more. The full list was thinned out, with strong results kept by preference.

Test system: Mycobacterium tuberculosis
Assay: Cornell M. t heat shock assay; also: in the data most compounds retested in dose-response had high values
Assay type: functional, organism-based
Design: dose or concentration left out as unconfirmed

Row | SMILES | Percent Effect [%]
1 | CN1CC(=O)N(c2ccsc2)CC12CCN(C(=O)Nc1ccccc1)C2.O=C(O)C(F)(F)F (centres undefined) | -18.81
2 | O=C(O)C(F)(F)F.O=C(O)C(F)(F)F.O=C1CO[C@@H]2CN(Cc3ccsc3)C[C@H]2N1Cc1ccncc1 | 1.203
3 | Fc1cccc(CN2C[C@@H]3CN(Cc4ccccn4)C[C@@H]3C2)c1.O=C(O)C(F)(F)F.O=C(O)C(F)(F)F | 35.12
4 | Cc1nc(CN(C)C2CCN(CCCc3ccccc3)C2)no1 (centres undefined) | -13.87
5 | CCNC(=O)c1cn2cc(-c3ccccc3Cl)n(CC3CC3)c(=O)c2n1 | 99.63
6 | Cn1ccnc1CN(Cc1ccccn1)Cc1ccccc1Cl.O=C(O)CC(O)(CC(=O)O)C(=O)O | 102.4
7 | Cc1nnc([C@@]23CCO[C@@H]2CCN(S(C)(=O)=O)C3)o1 | -10.32
8 | O=C(CNC(=O)c1ccoc1)NCCOc1ccc2c(c1)CCC2 | 12.38
9 | Cc1nc(CN2C[C@@H]3COC[C@]3(COCC(=O)N(C)C)C2)cs1.O=C(O)C(F)(F)F | -21.91
10 | COCCN1CCOCC12CCN(C(=O)c1cccnc1)CC2.O=C(O)C(F)(F)F | -43.19
11 | Cc1cccc(NC(=O)C2(n3cnnn3)CCCCC2)n1 | -23.83
12 | FC1(F)CCN(Cc2ccncc2)CC12CCN(c1cccnc1)C2.O=C(O)C(F)(F)F.O=C(O)C(F)(F)F.O=C(O)C(F)(F)F (centres undefined) | -5.593
13 | O=C(N1CCOCC1)N1C(CN2CCOCC2)[C@]2(O)CC[C@H]1CC2 (some centres undefined) | 2.205
14 | Cc1cc(C)n(CC2CCCN2Cc2ncc(C(C)(C)C)o2)n1 (centres undefined) | 52.86
15 | CC(C)=CCN1C[C@H]2CC[C@@H]1CN(Cc1cc(=O)[nH]c(=O)[nH]1)C2 | 13.63
16 | c1cnc(N2C[C@@H]3CC[C@H](C2)N(Cc2ccsc2)C3)nc1 | 15.45
17 | COCCCNC(=O)c1cn(C(C)(C)C)c2ncccc12 | 50.28
18 | CC[C@@H]1N(Cc2ccc(C)o2)CCC[C@]12CCC(=O)N2CCOC.O=C(O)C(F)(F)F | -28.97
19 | CCCNc1cc(-c2c[nH]nc2C2CCN(C(=O)C3CCC3)C2)ccn1 (centres undefined) | -8.816
20 | COc1cccc(-c2cccc(-c3ccn(CC4COCCO4)n3)c2)n1 (centres undefined) | -12.43
21 | COc1cccc(CNC(Cc2cccs2)c2nc(C)c(C)s2)c1OC.Cl (centres undefined) | -9.078
22 | O=C(O)C(F)(F)F.O=C(c1ccno1)N1CC[C@@H]2O[C@@H](COCCN3CCCC3)CC[C@@H]21 | -5.47
23 | Cc1ccc(C(C)N(C)Cc2nc3c(cnn3C)c(=O)[nH]2)cc1 (centres undefined) | 36.86

Row | SMILES | Percent Effect [%]
24 | CCCn1cc(NC(=O)c2cccc(CN3CC[C@H](O)C3)c2)nn1 | 18.76
25 | Cl.NC(=O)CCc1cccc(C2CCNCC2)n1 | 3.085
26 | COc1cccc(Nc2nc(C3CCNCC3)c3ccccn23)c1.Cl | 10.85
27 | O=C(NCc1ccco1)[C@H]1CC[C@@H]2[C@@H](CCN2C2CCC2)O1.O=C(O)C(F)(F)F | -4.585
28 | Cc1cnn(CC2CCCCN2Cc2nc(C)c3ccccc3n2)c1 (centres undefined) | 67.77
29 | Fc1cnc(N2CCCC3(CN(Cc4ccncc4)CCO3)C2)nc1.O=C(O)C(F)(F)F.O=C(O)C(F)(F)F (centres undefined) | 10.78
30 | Cc1ccc(-c2nc(CNCCn3cccn3)cs2)o1 | 26.99
31 | COCC(=O)N1CCC2(CC1)C(=O)N(Cc1cccnc1)CCN2C.O=C(O)C(F)(F)F.O=C(O)C(F)(F)F | -22.77
32 | Cc1ccc(C)c(S(=O)(=O)NCCNc2ccc(-n3cccc3)nn2)c1 | 35.9
33 | COc1cccc(CN2CCC3(CCN(C(=O)[C@H]4CCCO4)CC3)C2)c1.O=C(O)C(F)(F)F | -2.359
34 | O=c1[nH]c(-c2ccncc2)nc2c1CCN(S(=O)(=O)N1CCCC1)C2 | -2.171
35 | Cc1csc(NC(=O)c2cnc(C3CCCN(C)C3)cn2)n1 (centres undefined) | 23.5
36 | CCn1cc(CNc2ccc(N(C)CCOC)cn2)cn1 | 57.45
37 | O=C(c1ccc[nH]1)N1CCCn2c(CN3CCCCC3)nnc2C1 | 16.28
38 | NC(=O)NC(=O)CCN1CCN(c2nccs2)CC1 | 101.5
39 | Cc1ncc2c(n1)CCCC2NC(=O)c1ccc(Cn2cccn2)cc1 (centres undefined) | 72.35
40 | Cc1ccc(CN2CC(O)CN(C(=O)OCC(C)C)CC2=O)cc1 (centres undefined) | 52.29
41 | CSc1ccc(C(=O)N2CC(=O)N(CC3CC3)CC(O)C2)cc1 (centres undefined) | 13.44
42 | O=C(O)C(F)(F)F.O=C1N(CC2CC2)CCC12CCN(c1ncccn1)CC2 | -22.74
43 | Cl.c1ccc(CCNc2cccc(C3CCCNC3)n2)cc1 (centres undefined) | -24.38
44 | CC(c1cccc(-c2ncc(C#N)c(N)n2)c1)N(C)C (centres undefined) | -10.92
45 | CCN1CCC2(CC1)OCCN2C(=O)c1cc(Cl)c(OC)c(Cl)c1.Cl | 13.79
46 | Cc1cc(N2CCCC2c2nnc3n2CCCCC3)nc(N)n1 (centres undefined) | -8.114

Row | SMILES | Percent Effect [%]
47 | O=C(c1ccco1)N1CCc2ncnc(NCc3ccccn3)c2CC1 | 44.89
48 | Nc1ccnc(-c2cc(NC3CCNCC3)nc3[nH]ccc23)c1 | 14.8
49 | Br.O=C(CN(C1=NCCCCC1)c1ccc(Cl)cc1)c1ccccc1 | 102
50 | CCO[C@H]1CN(CC2CCOCC2)[C@@H]2CCCO[C@H]12.O=C(O)C(F)(F)F | 43.93
51 | Cn1cc(CNC2CC3(CCN(S(C)(=O)=O)CC3)c3ccccc32)cn1.O=C(O)C(F)(F)F (centres undefined) | 36.25
52 | Cc1nc(CN2CCCC(N(C)CCc3cccs3)C2)no1 (centres undefined) | 86.93
53 | COc1ccc(NC(=O)C2OC(c3cccs3)=NN2C(C)=O)cc1OC (centres undefined) | 54.99
54 | O=C(O)C(F)(F)F.O=C(O)C(F)(F)F.O=C(c1cccc(F)c1)N1CCN2C[C@H](OCc3cccnc3)C[C@H]2C1 | -1.159
55 | COc1ncc(-c2ccc(O)cc2)c(OC)n1 | -3.595
56 | N#Cc1cccc(CN2C(=O)C3(CCNCC3)Nc3ccccc32)c1 | -29.61
57 | CCCNC(=O)CCC(=O)N1CCC(c2noc3cc(F)ccc23)CC1 | 9.612
58 | CCOc1cccc2c1OCC(=O)N(c1ccc3c(c1)OCCO3)C2 | 11.44
59 | Cc1cccc(N2CC[C@@H]3CN(C(=O)c4ccco4)CCO[C@@H]3C2)n1.O=C(O)C(F)(F)F | 6.087
60 | O=C(O)C(F)(F)F.O=C(c1ccco1)N1CCOCC2(C1)CN(c1cccnc1)C(=O)CO2 (centres undefined) | -36.47
61 | CC(C)N(C)Cc1cc(=O)n2c(n1)CN(S(=O)(=O)C1CC1)CCC2.O=C(O)C(F)(F)F | 3.887
62 | COCC(=O)NC1CC2(CCN(Cc3ccco3)CC2)c2ccccc21.O=C(O)C(F)(F)F (centres undefined) | -0.75
63 | CC(=O)N1N=C(c2ccccc2)OC1C(=O)NCCc1ccc(Cl)cc1 (centres undefined) | 7.805
64 | Cl.c1cnc(Nc2cncc(C3CCCN3)n2)cn1 (centres undefined) | 54.88
65 | CCOC(=O)C1CCN(C(=O)c2cc(Br)ccc2-n2cnnn2)CC1 | 2.973
66 | COCC(=O)Nc1nccn1Cc1ccc(Br)cc1 | 82.4
67 | Cl.O=c1c2sccc2nc2n1CCN(Cc1ccccc1C(F)(F)F)CC2 | 24
68 | Cc1ccc(N2CCN(C(=O)CN3C[C@@H]4CC[C@H]3C4)CC2=O)cc1 | -8.228
69 | COCCNC(=O)Cn1c(-c2ccc(F)cc2)nc(C)c(CCO)c1=O | 29.85

Row | SMILES | Percent Effect [%]
70 | CNc1cc(CCNS(=O)(=O)c2ccccc2)nc(-c2ccccn2)n1 | 99.14
71 | Cc1cc(CN2CC[C@H]3C(=O)N(c4ccccc4)CCO[C@H]3C2)no1.O=C(O)C(F)(F)F | -6.692
72 | CCn1c(CN(C)Cc2cnc(C)s2)nc2cc(F)ccc21 | -9.437
73 | Cc1ccc(CN2CCn3c(COc4cccnc4)cnc3C2C)o1.O=C(O)C(F)(F)F.O=C(O)C(F)(F)F (centres undefined) | 17.82
74 | O=C1c2cnc(N3CCCC3)nc2CN1CCc1ccc(Cl)cc1 | 5.842
75 | Cc1ccc(CNCc2cccc3cccnc23)c(OC2CCOC2)c1 (centres undefined) | 87.35
76 | CCC(CNC(=O)c1ccccn1)N1CCc2ccccc2C1 (centres undefined) | 64.91
77 | COCCN1CCc2c(c(COc3cccnc3)nn2C)C1.O=C(O)C(F)(F)F.O=C(O)C(F)(F)F | 5.842
78 | CN1C[C@@H]2CC[C@H](CC1=O)N2C(=O)c1cc2ccccc2[nH]c1=O | 6.279
79 | O=C(O)C(F)(F)F.O=C(O)C(F)(F)F.c1cncc(COCc2nnn3c2CN(Cc2ccsc2)CC3)c1 | -26.71
80 | O=C(O)C(F)(F)F.O=C(O)C(F)(F)F.c1cncc(OC[C@@H]2CC[C@H]3[C@H](CCN3Cc3cccs3)O2)c1 | -169
81 | Cc1cccc(COc2ccc(C(C)N)cc2)c1.Cl (centres undefined) | 2.748
82 | CCSc1ccccc1C(=O)N(CCOC)Cc1ccoc1 | -23.21
83 | CN(Cc1nc2ccccc2c(=O)[nH]1)C[C@@H]1CCCN2CCCC[C@H]12 | 44.63
84 | O=C(C1CCC1)N1CC[C@H](O)[C@@H]1Cc1cccnc1.O=C(O)C(F)(F)F | 0.09339
85 | Cl.Fc1ccc(Cc2cnc(C3CCCN3)cn2)cc1 (centres undefined) | -27.64
86 | COc1ccc(NC(=O)NC(C)Cn2cccn2)cn1 (centres undefined) | 0.2337
87 | Cc1noc(C)c1CN1CCN(C(=O)CCn2cncn2)CC1 | -3.616
88 | CC(C)Oc1cccc(CNC(Cc2ccsc2)c2nccs2)c1.Cl (centres undefined) | 2.523
89 | CN(C)CCOCc1cncc2c1CCN(C1CCOCC1)C2.O=C(O)C(F)(F)F.O=C(O)C(F)(F)F.O=C(O)C(F)(F)F | 38.62
